# From PubChem BioAssay (NCI)
# About 83,000 compounds went through this panel and 20% of them were active in at least one assay; those are over-represented in the sample as a whole.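 Compound tested at a single concentration for 48 hours in 96-well plates; a percent growth value below 10 was scored as active.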 A number with no mark means an inactive call. Activity calls are given as the source filed them.
# Tested on: A498 renal
# Assay: NCI-60 one-dose screen, 48 h (100 = growth as untreated, 0 = no growth, -100 = all killed)
# Details: 10 µM unless noted
row,Compound,growth
1,CC1Cc2c(N(C)C)ncnc2N(C)c2ccc(O)cc21 (stereo unspecified),76.7%
2,O=S(=O)(NCCCNc1cc(-c2cn(-c3ccccc3)nc2-c2cccc(O)c2)ccn1)c1ccc(C(F)(F)F)cc1,57.2%
3,Cc1ccc(S(=O)(=O)N2CCC(C(=O)Nc3ccc(F)cc3F)CC2)cc1,83.7%
4,COc1ccc2c(c1)NC(=O)CN2c1nc(NC2CC2)nc2ccccc12,-12.8% (active)
5,C=C1C(=O)O[C@H]2[C@H]1CC/C(COC(=O)NCCc1cccc(OC)c1)=C\CC[C@@]1(C)O[C@@H]21,82.4%
6,COc1cc(-c2csc(NC(=O)c3cc(C(F)(F)F)cc(C(F)(F)F)c3)n2)cc(OC)c1OC,11.1%
7,Clc1nc(Cl)c2ncn(C/C=C/Cn3cnc4c(Cl)nc(Cl)nc43)c2n1,90.2%
8,Cc1ccc2c(c1)C(C)Cc1c(ncnc1-n1cnc3ccccc31)N2C (stereo unspecified),-16% (active)
9,CCN(CC)S(=O)(=O)c1ccc2[nH]c(=O)cc(C(=O)Nc3ccc(OC)cc3OC)c2c1,146%
10,COC(=O)CCCCCN=Cc1c(O)c(O)c(C(C)C)c2cc(C)c(-c3c(C)cc4c(C(C)C)c(O)c(O)c(C=NCCCCCC(=O)OC)c4c3O)c(O)c12,35.1%
11,CCC(=O)Oc1ccc2c(c1)CC[C@@H]1[C@@H]2CC[C@]2(C)C[C@H](OC(=O)CC)C[C@@H]12,7.94% (active)
12,C=C1C(=O)O[C@H]2[C@H]1CC/C(COC(=O)NCc1cc(OC)cc(OC)c1)=C\CC[C@@]1(C)O[C@@H]21,68%
13,O=C(Nc1ccc(I)cc1)c1cc([N+](=O)[O-])ccc1O,-27.9% (active)
14,O=C(CNC(=O)c1cccc2ccccc12)Nc1ccccc1Oc1ccccc1,-14.9% (active)
15,O=C(/C=C/CN1CCOCC1)Nc1cc2c(Nc3ccc(F)c(Cl)c3F)ncnc2cc1OCCOC(F)F,-5.14% (active)
16,O=C(NCCc1c[nH]c2ccccc12)C1Cc2ccccc2CN1C(=O)c1ccco1 (stereo unspecified),107%
17,Nc1cc2c(cc1N)-c1cc(N)c(N)cc1C2,63.5%
18,COc1ccc(/C(=N\O)c2cc(OC)c(OC)c(OC)c2)c(OC)c1N,-19.3% (active)
19,CCC(c1ccc(OC)cc1)C(CC)c1ccc(O)c(CN2CCCC2)c1 (stereo unspecified),-5.74% (active)
20,CC(C)(C)c1cc(-c2nc3ccc(N4CCN(CCO)CC4)cc3[nH]2)cc(C(C)(C)C)c1O,86.1%
21,OCc1c(-c2ccccc2)nc2sccn12,95.9%
22,O=C(OCCCCOC(=O)n1cnc2ccccc21)n1cnc2ccccc21,89.3%
23,OC1CC2c3ccccc3C1c1ccccc12 (stereo unspecified),125%

# Tested on: CCRF-CEM leukemia
# Assay: as above
# Details: 10 µM unless noted
row,Compound,growth
1,N#Cc1c(NC(=O)c2ccc([N+](=O)[O-])o2)[n+]([O-])c2cc(F)c(F)cc2[n+]1[O-],100%
2,CC(C)(C)OC(=O)N1C/C(=C\c2cccs2)C(=O)/C(=C/c2cccs2)C1,51.7%
3,CC(Cc1nnc(SCC(=O)Nc2ccc(I)cc2)n1N)c1ccccc1 (stereo unspecified),54.9%
4,COC(=O)CC/C(C)=N\Nc1ccc([N+](=O)[O-])cc1,35%
5,COc1ccccc1OCC(=O)Nc1sc2c(c1C(N)=O)CCC2,24.3%
6,CC(=O)N1Cc2ccccc2C(C)Cc2cc(Cl)ccc21 (stereo unspecified),110%
7,COc1ccc(/C(=N/O)c2cc(OC)c(OC)c(OC)c2)c(OC)c1N,22.3%
8,CC(C)CCC[C@@H](C)[C@H]1CC[C@H]2[C@@H]3CC[C@H]4C/C(=N/O)CC[C@]4(C)[C@H]3CC[C@]12C,100%
9,C/C(=N\NC(=O)CC#N)c1cc2cc(Cl)ccc2o1,70.2%
10,CCC#CC[C@H]1C/C=C2/C(=O)C=C[C@@H]2C/C=C\CCCC(=O)O1,9.12% (active)
11,Cc1cc(C(=O)O)c(N)c(C)n1,107%
12,CCCCCCOc1ccc(C2(Cl)c3ccccc3N(C)c3ccccc32)cc1,89.2%
13,CC(C)N(Cc1ccc(CN(C(=O)CCl)C(C)C)cc1)C(=O)CCl,-29.4% (active)
14,COc1cc(-n2nc(C(=O)Nc3ccc(C(=O)O)cc3)nc2-c2ccccc2)cc(OC)c1OC,89%
15,NC(=O)NNC(=O)c1ccccc1,105%
16,CC1Cc2c(N(C)C)ncnc2N(C)c2ccc(O)cc21 (stereo unspecified),85.3%
17,O=S(=O)(NCCCNc1cc(-c2cn(-c3ccccc3)nc2-c2cccc(O)c2)ccn1)c1ccc(C(F)(F)F)cc1,30.2%
18,Cc1ccc(S(=O)(=O)N2CCC(C(=O)Nc3ccc(F)cc3F)CC2)cc1,101%
19,COc1ccc2c(c1)NC(=O)CN2c1nc(NC2CC2)nc2ccccc12,31.7%

row,Compound,growth
1,C=C1C(=O)O[C@H]2[C@H]1CC/C(COC(=O)NCCc1cccc(OC)c1)=C\CC[C@@]1(C)O[C@@H]21,4.38% (active)
2,COc1cc(-c2csc(NC(=O)c3cc(C(F)(F)F)cc(C(F)(F)F)c3)n2)cc(OC)c1OC,29.3%
3,Clc1nc(Cl)c2ncn(C/C=C/Cn3cnc4c(Cl)nc(Cl)nc43)c2n1,18.2%
4,Cc1ccc2c(c1)C(C)Cc1c(ncnc1-n1cnc3ccccc31)N2C (stereo unspecified),10%
5,CCN(CC)S(=O)(=O)c1ccc2[nH]c(=O)cc(C(=O)Nc3ccc(OC)cc3OC)c2c1,92.6%
6,COC(=O)CCCCCN=Cc1c(O)c(O)c(C(C)C)c2cc(C)c(-c3c(C)cc4c(C(C)C)c(O)c(O)c(C=NCCCCCC(=O)OC)c4c3O)c(O)c12,18.1%
7,CCC(=O)Oc1ccc2c(c1)CC[C@@H]1[C@@H]2CC[C@]2(C)C[C@H](OC(=O)CC)C[C@@H]12,74.6%
8,C=C1C(=O)O[C@H]2[C@H]1CC/C(COC(=O)NCc1cc(OC)cc(OC)c1)=C\CC[C@@]1(C)O[C@@H]21,2.4% (active)
9,O=C(Nc1ccc(I)cc1)c1cc([N+](=O)[O-])ccc1O,28.4%
10,O=C(CNC(=O)c1cccc2ccccc12)Nc1ccccc1Oc1ccccc1,18.3%
11,O=C(/C=C/CN1CCOCC1)Nc1cc2c(Nc3ccc(F)c(Cl)c3F)ncnc2cc1OCCOC(F)F,94%
12,O=C(NCCc1c[nH]c2ccccc12)C1Cc2ccccc2CN1C(=O)c1ccco1 (stereo unspecified),81.2%
13,Nc1cc2c(cc1N)-c1cc(N)c(N)cc1C2,88.2%
14,COc1ccc(/C(=N\O)c2cc(OC)c(OC)c(OC)c2)c(OC)c1N,12.6%
15,CCC(c1ccc(OC)cc1)C(CC)c1ccc(O)c(CN2CCCC2)c1 (stereo unspecified),19.7%
16,CC(C)(C)c1cc(-c2nc3ccc(N4CCN(CCO)CC4)cc3[nH]2)cc(C(C)(C)C)c1O,29.5%
17,OCc1c(-c2ccccc2)nc2sccn12,17.9%
18,O=C(OCCCCOC(=O)n1cnc2ccccc21)n1cnc2ccccc21,101%
19,OC1CC2c3ccccc3C1c1ccccc12 (stereo unspecified),104%
